Assay outcomes (PubChem BioAssay)
TDP-43 yeast inh: qHTS of TDP-43 Inhibitors; TDP-43 expressing yeast growth rescue, BacTiter-Glo, 24 h; Potency, µM (highest dose often 46.1 µM), for inactives: top-dose growth rescue (activation), most hits filed as activators; hit rate 1.8% among 410,000; AID 652104, 2013; also: % of control where 0% means no effect; nearly all actives have a fitted effect of over 50% in size
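Luminescence from BacTiter-Glo reports growth of TDP-43-expressing yeast after 24 hr at 30 deg C with compound. Cells were raffinose-pregrown to mid-log, then seeded in galactose medium at OD600=0.02.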
Abeta yeast res: qHTS for compounds that reverse cellular toxicity of Amyloid beta (A-beta) peptide in yeast: Primary Screen; yeast expressing A-beta42, growth rescue, OD600, 48 h; response scale: 0% DMSO, 100% iron-clioquinol control; Potency, µM (series often up to 46.1 µM), actives largely listed as activators; hit rate 0.063% among 410,000; AID 1347071, 2019; also: nearly all actives have a fitted effect of over 55% in size
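Yeast growth medium received pinned compounds, then yeast cells expressing toxic A-beta were added; plates incubated at 30 C for 48 hr. Growth read as absorbance at 600 nm, normalized to DMSO and equimolar FeCl3 plus clioquinol controls.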
FUS yeast rescue: qHTS for Suppressors of FUS Proteinopathy: Primary screen using FUS-linked yeast assay; S. cerevisiae FUS-expressing, growth rescue, OD600, 24 h; Potency, µM (doses to about 76.6 µM), most hits filed as activators; hit rate 0.24% among 390,000; AID 1347120, 2019;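 also: plate controls were DMSO vehicle for no effect and reference control for full effect; nearly all actives have a fitted effect of over 55% in size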
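FUS-expressing yeast, raffinose-pregrown, induced in 2% galactose minimal medium at OD 0.005; compounds in a dilution series, 24hr at 30C. Growth restoration read as absorbance at 600 nm. CP55940 positive control, DMSO negative.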
Mito fusion yeast: qHTS Assay for Small Molecule Inhibitors of Mitochondrial Division or Activators of Mitochondrial Fusion; hit rate 0.23% among 320,000; S. cerevisiae fusion-defective mutant growth rescue, CellTiterGlo 48 h; Potency, µM (series often up to 46.1 µM), inactives show at the highest dose growth rescue (activation), most hits filed as activators; AID 485298, 2010; also: % of control where 0% means no effect; nearly all actives have a fitted effect of over 45% in size
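Luminescent cell viability in 1536-well qHTS format served as the measure of rescued growth in ts fusion-mutant S. cerevisiae cultured on non-fermentable YPEG for 48 hours at 37C.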
aSyn rescue: qHTS of alpha-syn Inhibitors | Yeast expressing alpha-synuclein, growth rescue, BacTiter-Glo, 24 h | Potency, µM (highest dose often 46.1 µM), for inactives: at the top dose growth rescue (activation), most hits filed as activators | hit rate 0.14% among 370,000; also: % of control where 0% means no effect; nearly all actives have a fitted effect of over 65% in size
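Readout is rescue of growth in alpha-synuclein-expressing yeast, so inhibitors of toxicity appear as activators. Growth after 24 hr at 30 deg C in galactose medium is quantified by luminescence.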
* hit, by the source's call; i = inactive; ? = inconclusive; . = no result given. The list is not random: actives were taken first. Their share in the collection is about 2.2%. Calls follow the shape of the dose curve; as a rule, active = well fitted curve in the direction sought with a large enough effect; inconclusive = small, poorly fitted or top-dose-only effect, or another doubt; inactive = no such curve, though single readings can be large; an effect the other way counts as inactive or inconclusive. Potency is read from the fitted curve at half-maximal effect.

SMILES	TDP-43 yeast inh	Abeta yeast res	FUS yeast rescue	Mito fusion yeast	aSyn rescue
Cc1csc(NC(=O)c2cc3c(s2)CCCC3)n1	28.2µM*	i	i	2.7%	-37.0%
Cn1c(-n2cccc2)c(-c2c(-c3ccc(F)cc3)[nH]c3c2c(=O)[nH]c(=O)n3C)c(=O)[nH]c1=O	-10.7%	i	i	.	.
Cc1ccc(N2C(=O)CC(Sc3ccccc3C(=O)O)C2=O)cc1 (stereo not drawn)	?	i	.	0.0%	14.1%
CCOc1ccc(S(=O)(=O)Nc2nc3ccccc3nc2Cl)cc1	22.4µM*	i	i	?	0.7%
O=C(NCc1ccccc1Cl)C1CCN(C(=O)N2CCOc3ccccc32)CC1	?	i	i	.	.
O=C(CSCc1cccc(Br)c1)N=Nc1c(O)[nH]c2ccccc12	22.4µM*	i	i	-1.3%	-5.8%
COc1ccc(NC(=O)COc2ccccc2)cc1Cl	11.2µM*	i	i	?	-7.6%
N/C(=N\OC(=O)CCCOc1ccccc1)c1ccncc1	-2.6%	i	i	-8.5%	9.2%
Cc1ccc(-c2nc3ccccn3c2Nc2ccc3c(c2)OCCO3)o1	-5.5%	i	i	.	.
Oc1ccc(Nc2nc(-c3cccnc3)cs2)cc1	-15.3%	i	i	-4.0%	-4.4%
C=CCC[C@@H](Cc1ccc(F)cc1)C(=O)OC[C@@H]1CCCN1C(=O)[C@@H](CC=C)CC(=O)N[C@@H](CO)Cc1ccccc1	12.6µM*	i	22.4µM*	.	-1.4%
COc1ccc(NCc2cc3cc4c(cc3n(CC(=O)Nc3ccc(C)cc3)c2=O)OCO4)cc1	-6.1%	i	14.1µM*	.	-0.8%
COc1ccccc1C(=O)NCCc1csc(-c2ccc(C(F)(F)F)cc2)n1	25.1µM*	i	?	.	.
O=C1C=C(/C=C/c2ccccc2)C[C@@H](c2ccc3c(c2)OCO3)C1	20µM*	i	i	?	9.7%
O=C(COc1ccccc1C(=O)Nc1ccccc1)Nc1cccc(Br)c1	.	.	.	.	9.3%
COc1ccc(-n2nc([N+](=O)[O-])c(=NCCC3=CCCCC3)n2O)cc1	20µM*	i	i	-0.8%	8.5%
O=C(CSc1nnnn1-c1ccccc1)NC1CCCc2ccccc21 (stereo not drawn)	11.2µM*	?	i	-2.7%	5.8%
C[C@H]1CN([C@@H](C)CO)C(=O)CCCn2cc(nn2)CO[C@@H]1CN(C)S(=O)(=O)c1ccc2ccccc2c1	12.1%	i	i	.	3.55µM*
Cc1cc(C)n(-c2ncccc2[N+](=O)[O-])n1	7.1%	i	i	4.1%	6.2%
Cc1cc(C)cc(Oc2nc(-c3ccccc3)cc(C)c2S(C)(=O)=O)c1	1.5%	i	i	-1.3%	1.8%
COc1ccc(CNC(=O)CCCN2C(=O)CSc3c2c(C)nn3-c2ccccc2)cc1	22.4µM*	i	i	.	.
CCc1ccc(CN(C)C(=O)CCc2nc3ccccc3n(-c3ccc(OC)cc3)c2=O)cc1	17.8µM*	i	?	3.9%	20.4%
Nc1ccc2c(c1)-c1ccccc1S(=O)(=O)N2	-15.1%	i	28.2µM*	-0.5%	-6.9%
Cc1cccc2c(=O)c(-c3ccc4c(c3)OCO4)c(NC(=O)c3ccco3)oc12	15.8µM*	i	i	-1.3%	2.3%
O=C(c1ccc(-c2cc(Cl)ccc2Cl)o1)N1CCOCC1	?	i	i	15.5%	-4.3%
SMILES	TDP-43 yeast inh	Abeta yeast res	FUS yeast rescue	Mito fusion yeast	aSyn rescue
CC1=CC(C)(C)NC(=S)N1C(C)c1ccccc1 (stereo not drawn)	14.7%	10µM*	i	-15.9%	-7.1%
Cc1ccc(NC(=O)Cn2c(=O)n(-c3ccc(CC(=O)NCC4CCCO4)cc3)c(=O)c3ccccc32)cc1 (stereo not drawn)	18.4%	i	i	.	.
Cc1cc(C)cc(C(=O)n2nc(C)c(S(=O)(=O)N3CCCCCC3)c2C)c1	25.9%	i	i	.	.
COc1ccc(-c2nc(Cn3c(SCc4ccc(F)cc4)nc4cccnc43)c(C)o2)cc1	25.0%	i	i	.	.
COc1ccc(NC(=O)N2CCC(c3nc4ccc(Cl)cc4[nH]3)CC2)cc1OC	.	.	i	.	.
C=CCC[C@H](Cc1ccc(F)cc1)C(=O)OC[C@@H](Cc1c[nH]c2ccccc12)NC(=O)[C@@H](CC=C)CC(=O)N[C@@H](CO)Cc1ccccc1	-3.0%	i	i	.	4.9%
COc1cc(C(O)c2nc(/C=C/c3ccccc3)cs2)ccc1F (stereo not drawn)	22.4µM*	i	i	.	3.8%
O=C(Nc1nnc(-c2ccc3c(c2)CCCC3)o1)c1ccccc1	5.01µM*	?	i	24.3%	?
Cn1nc([N+](=O)[O-])nc1S(C)(=O)=O	20.2%	i	i	-3.3%	-11.0%
COc1ccc(Cl)cc1NS(=O)(=O)c1ccc(OC)c(OC)c1	-6.9%	i	i	-0.7%	-2.0%
COc1ccc(S(=O)(=O)N2CCC(C(=O)Nc3ccc(Oc4ccccc4)cc3)CC2)cc1OC	16.9%	i	i	.	.
CSc1nnc(NC(=O)c2nc(S(=O)(=O)Cc3ccccc3F)ncc2Cl)s1	25.3%	i	i	-21.3%	13.9%
Cc1cc(C)cc(NC(=O)c2cc(S(=O)(=O)N3CCCCC3)c[nH]2)c1	0.0%	i	i	.	.
c1cnc2c(c1)ccc1cccnc12	35.5µM*	i	i	?	-6.0%
O=C(CC(=O)c1ccccc1)c1ccccc1	-17.7%	i	.	.	6.3%
Cc1cc(C)n2nc(SCc3ccccc3)nc2n1	22.6%	i	i	4.0%	11.3%
COc1ccc(NC(=O)Nc2cccc3c2O[C@H](CN(C)C(=O)Nc2ccc(OC)cc2)[C@@H](C)CN([C@H](C)CO)C3=O)cc1	3.4%	i	31.6µM*	.	0.9%
COc1cc(C(C)=O)ccc1OCC(=O)c1cc(C)n(C2CC2)c1C	25.1µM*	i	i	-6.4%	5.2%
COc1ccccc1N1CCN(c2nc3ccc(C)cc3n3nnnc23)CC1	0.9%	i	i	.	.
O=C(c1cccnc1)N1CCN(c2ccccc2Cl)CC1	.	.	.	24.9%	.
COc1ccc(-c2nc(Cn3c(SCc4cccc(F)c4)nc4cccnc43)c(C)o2)cc1	20µM*	i	?	.	.
